# The full data set covers some 7,900 targets. This sample favours those with a hit. About 0.6% of all pairs of compound and target were hits. Values without a mark were called inactive.
# Experiments:
# Experiment in all cases: log2 fold change, soluble protein after heating vs DMSO (PISA); higher = thermal stabilisation; K562 cells, 10 uM, 30 min; active = over 0.2 and 3.5 SD of the protein, either way, in both replicates (recomputed)
# [1] = compound: C#Cc1cccc(Nc2ncnc3cc(OCCOC)c(OCCOC)cc23)c1 [erlotinib]
# In short: (§1)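 Thermal stability values are relative to control samples and come from duplicates. They are expressed as log2 fold changes. For measurement, K562 cells (2×10^6 cells/mL) received 10 μM compound for 30 min, and aliquots were heated for 3 min over 48°C-58°C, pooled, and extracted at 4°C in PBS with 0.5% NP-40. Soluble protein, the supernatant after 21,000xg for 90 min, was quantified by TMTpro 16plex LC-MS/MS with equalised channel sums.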
# [2] = compound: C/C(=N\NC(=O)C1=CC(=CC=C1)S(=O)(=O)N2CCOCC2)/C3=C(C=CC(=C3)Cl)O
# In short: as §1
# [3] = compound: C1=CC(=C(C=C1Cl)C2=NC3=NC=CN=C3C(=N2)NC4=CC=NC=C4)F
# In short: as §1
# [4] = compound: C1=CC(=CC=C1C2=NC3=C(N2)C=C(C=C3)C(=O)N)OC4=CC=C(C=C4)Cl
# In short: as §1
# [5] = compound: C1=CC2=C(C=CC(=C2)/C=C\3/C(=O)NC(=NCC4=CC=CS4)S3)N=C1
# In short: as §1
# [6] = compound: C1=CC2=NC=CN=C2C=C1/C=C/3\C(=O)NC(=O)S3
# In short: as §1
# [7] = compound: C1=CC=C(C=C1)C2=NC(=C(N2)C3=CC=NC=C3)C4=CC(=C(C=C4)Cl)O
# In short: as §1
# [8] = compound: C1=CC=C2C(=C1)C3=NNC4=CC=CC(=C43)C2=O
# In short: as §1
# [9] = compound: C1CCN(C1)C(=O)NC2=CC=CC(=C2)NC3=NC=C(C(=N3)NCCC4=CN=CN4)Br
# In short: as §1
# [10] = compound: C1CN(CCC1(CC2=CC=C(C=C2)Cl)N)C3=NC=NC4=C3C=CN4
# In short: as §1
# [11] = compound: C1COCCN1CCN2C3=CC=CC=C3N=C2NC(=O)C4=CC(=CC=C4)[N+](=O)[O-] [IRAK-1-4 Inhibitor I]
# In short: as §1
# [12] = compound: C=CC(=O)N1CCC[C@@H](n2nc(-c3ccc(Oc4ccccc4)cc3)c3c(N)ncnc32)C1 [ibrutinib]
# In short: as §1
# [13] = compound: CC(=O)c1cnc2ccc(-c3cc(Cl)c(O)c(Cl)c3)nc2c1N[C@H]1CC[C@H](CN(C)C)CC1
# In short: as §1
# [14] = compound: CC(C)(C)Cn1c(N)nc2ccc(-c3[nH]c(C(C)(C)C)nc3-c3ccc(F)cc3)nc21 [ralimetinib]
# In short: as §1
# [15] = compound: CC(C)(O)CC(=O)NCCn1ccc2ncnc(Nc3ccc(Oc4cccc(C(F)(F)F)c4)c(Cl)c3)c21
# In short: as §1
# [16] = compound: CC(C)C1=C2N=C(C=C(N2N=C1)NCC3=CC=CC=C3)NCCCCCCN
# In short: as §1
# [17] = compound: CC(C)C[C@@H](C=O)NC(=O)[C@H](CC(C)C)NC(=O)[C@H](CC(C)C)NC(=O)OCc1ccccc1
# In short: as §1
# [18] = compound: CC(C)N(C[C@H]1O[C@@H](n2cnc3c(N)ncnc32)[C@H](O)[C@@H]1O)[C@H]1C[C@@H](CCc2nc3cc(C(C)(C)C)ccc3[nH]2)C1 [pinometostat]
# In short: as §1
# [19] = compound: CC1=C(C(CC(=O)N1)C2=CC=C(C=C2)C(F)(F)F)C(=O)NC3=C(C=C4C(=C3)C=NN4)F
# In short: as §1
# [20] = compound: CC1=C(C2=C(C=C1)C(=O)C3=CC=CC=C3N2CCCN)C
# In short: as §1
# UniProt Q9Y5L4, sequence (Q9Y5L4 whole entry, looked up): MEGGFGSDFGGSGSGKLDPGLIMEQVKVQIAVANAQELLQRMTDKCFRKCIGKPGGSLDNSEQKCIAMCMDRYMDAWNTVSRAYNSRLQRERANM
# UniProt O95926, sequence (O95926 whole entry, looked up): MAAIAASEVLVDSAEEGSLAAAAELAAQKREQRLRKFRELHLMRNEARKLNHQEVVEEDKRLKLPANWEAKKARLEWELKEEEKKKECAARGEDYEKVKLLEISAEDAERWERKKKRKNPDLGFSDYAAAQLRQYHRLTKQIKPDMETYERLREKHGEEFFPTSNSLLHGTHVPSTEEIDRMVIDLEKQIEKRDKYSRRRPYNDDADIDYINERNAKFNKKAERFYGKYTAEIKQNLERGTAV
# UniProt Q969Z0, sequence (Q969Z0 whole entry, looked up): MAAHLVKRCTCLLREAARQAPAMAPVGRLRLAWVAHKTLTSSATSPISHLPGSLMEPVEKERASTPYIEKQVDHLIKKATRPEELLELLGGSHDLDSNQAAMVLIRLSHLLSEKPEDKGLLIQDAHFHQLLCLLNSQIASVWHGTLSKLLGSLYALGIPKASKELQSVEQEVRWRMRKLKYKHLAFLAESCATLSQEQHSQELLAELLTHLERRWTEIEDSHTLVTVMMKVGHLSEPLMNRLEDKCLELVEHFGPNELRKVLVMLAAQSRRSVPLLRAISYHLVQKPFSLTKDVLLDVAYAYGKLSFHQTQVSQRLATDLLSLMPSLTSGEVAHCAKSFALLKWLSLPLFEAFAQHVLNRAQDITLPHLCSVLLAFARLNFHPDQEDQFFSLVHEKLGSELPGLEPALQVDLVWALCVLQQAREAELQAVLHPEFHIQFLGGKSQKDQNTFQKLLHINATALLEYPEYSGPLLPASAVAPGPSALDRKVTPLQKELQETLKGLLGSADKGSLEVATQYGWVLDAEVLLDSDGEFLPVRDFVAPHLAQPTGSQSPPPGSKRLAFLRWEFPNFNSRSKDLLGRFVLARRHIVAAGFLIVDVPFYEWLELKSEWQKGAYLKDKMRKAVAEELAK
# UniProt Q5JUR7, sequence (Q5JUR7 whole entry, looked up): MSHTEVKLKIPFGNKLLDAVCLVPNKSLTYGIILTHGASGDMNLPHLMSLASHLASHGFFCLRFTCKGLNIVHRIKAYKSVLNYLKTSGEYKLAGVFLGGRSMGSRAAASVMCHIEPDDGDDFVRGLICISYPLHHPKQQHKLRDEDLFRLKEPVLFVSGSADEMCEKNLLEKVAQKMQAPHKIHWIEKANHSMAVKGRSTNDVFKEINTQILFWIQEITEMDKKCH
# UniProt P04183, sequence (P04183 whole entry, looked up): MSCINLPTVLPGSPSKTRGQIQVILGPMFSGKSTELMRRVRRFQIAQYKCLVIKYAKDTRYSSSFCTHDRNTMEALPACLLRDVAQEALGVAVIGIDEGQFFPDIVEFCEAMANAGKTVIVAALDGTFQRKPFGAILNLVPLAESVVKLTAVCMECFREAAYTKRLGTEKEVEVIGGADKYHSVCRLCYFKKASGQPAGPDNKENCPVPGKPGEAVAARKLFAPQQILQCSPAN
# UniProt Q9H2K8, sequence (Q9H2K8 whole entry, looked up): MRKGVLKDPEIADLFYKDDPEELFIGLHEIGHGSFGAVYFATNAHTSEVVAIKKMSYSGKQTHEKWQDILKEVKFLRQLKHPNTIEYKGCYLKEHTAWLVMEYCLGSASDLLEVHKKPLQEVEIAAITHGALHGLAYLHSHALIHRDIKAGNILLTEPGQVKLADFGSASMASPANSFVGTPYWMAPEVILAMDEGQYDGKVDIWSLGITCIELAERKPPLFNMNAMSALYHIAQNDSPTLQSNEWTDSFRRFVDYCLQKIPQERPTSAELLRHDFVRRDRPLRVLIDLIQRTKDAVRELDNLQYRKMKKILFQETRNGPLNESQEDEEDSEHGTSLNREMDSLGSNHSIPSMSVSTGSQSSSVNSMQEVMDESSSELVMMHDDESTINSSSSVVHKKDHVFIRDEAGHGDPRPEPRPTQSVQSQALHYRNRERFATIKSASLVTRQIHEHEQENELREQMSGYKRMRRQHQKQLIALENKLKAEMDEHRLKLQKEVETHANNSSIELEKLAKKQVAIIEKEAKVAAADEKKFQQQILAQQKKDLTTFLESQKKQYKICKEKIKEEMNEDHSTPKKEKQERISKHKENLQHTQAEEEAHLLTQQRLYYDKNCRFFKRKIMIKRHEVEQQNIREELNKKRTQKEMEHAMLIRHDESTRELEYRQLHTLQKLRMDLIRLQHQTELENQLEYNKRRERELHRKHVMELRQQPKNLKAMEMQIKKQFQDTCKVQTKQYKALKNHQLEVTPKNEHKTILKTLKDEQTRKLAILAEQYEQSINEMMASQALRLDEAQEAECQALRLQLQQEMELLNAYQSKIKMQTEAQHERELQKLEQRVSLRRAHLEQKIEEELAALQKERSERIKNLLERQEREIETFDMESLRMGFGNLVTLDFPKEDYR
# UniProt Q9P2R7, sequence (Q9P2R7 whole entry, looked up): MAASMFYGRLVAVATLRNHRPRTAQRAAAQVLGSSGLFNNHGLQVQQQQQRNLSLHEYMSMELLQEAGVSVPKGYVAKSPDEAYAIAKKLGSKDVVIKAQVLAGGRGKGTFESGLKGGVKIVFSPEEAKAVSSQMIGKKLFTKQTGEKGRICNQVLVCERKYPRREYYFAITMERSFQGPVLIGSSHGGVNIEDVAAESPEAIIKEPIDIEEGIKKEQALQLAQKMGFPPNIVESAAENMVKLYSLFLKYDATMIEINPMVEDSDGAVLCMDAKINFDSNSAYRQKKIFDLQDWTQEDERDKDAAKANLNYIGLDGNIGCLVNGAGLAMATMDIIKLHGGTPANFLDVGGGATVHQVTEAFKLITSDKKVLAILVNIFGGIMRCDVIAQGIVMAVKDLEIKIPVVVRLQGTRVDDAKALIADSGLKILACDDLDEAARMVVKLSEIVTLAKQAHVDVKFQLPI
# UniProt Q9Y2H1, sequence (Q9Y2H1 whole entry, looked up): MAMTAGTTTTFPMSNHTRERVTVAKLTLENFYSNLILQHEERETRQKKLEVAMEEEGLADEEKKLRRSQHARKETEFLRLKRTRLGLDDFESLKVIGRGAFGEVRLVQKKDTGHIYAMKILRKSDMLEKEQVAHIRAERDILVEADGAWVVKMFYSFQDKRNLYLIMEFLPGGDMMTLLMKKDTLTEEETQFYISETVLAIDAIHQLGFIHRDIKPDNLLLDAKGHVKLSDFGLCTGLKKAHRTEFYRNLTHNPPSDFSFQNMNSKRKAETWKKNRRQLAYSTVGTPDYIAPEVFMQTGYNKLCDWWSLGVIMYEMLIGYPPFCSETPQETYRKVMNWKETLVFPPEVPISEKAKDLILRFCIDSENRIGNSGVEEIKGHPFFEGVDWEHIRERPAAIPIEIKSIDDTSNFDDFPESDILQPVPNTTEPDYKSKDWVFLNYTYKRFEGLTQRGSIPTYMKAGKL
# UniProt Q96QD8, sequence (Q96QD8 whole entry, looked up): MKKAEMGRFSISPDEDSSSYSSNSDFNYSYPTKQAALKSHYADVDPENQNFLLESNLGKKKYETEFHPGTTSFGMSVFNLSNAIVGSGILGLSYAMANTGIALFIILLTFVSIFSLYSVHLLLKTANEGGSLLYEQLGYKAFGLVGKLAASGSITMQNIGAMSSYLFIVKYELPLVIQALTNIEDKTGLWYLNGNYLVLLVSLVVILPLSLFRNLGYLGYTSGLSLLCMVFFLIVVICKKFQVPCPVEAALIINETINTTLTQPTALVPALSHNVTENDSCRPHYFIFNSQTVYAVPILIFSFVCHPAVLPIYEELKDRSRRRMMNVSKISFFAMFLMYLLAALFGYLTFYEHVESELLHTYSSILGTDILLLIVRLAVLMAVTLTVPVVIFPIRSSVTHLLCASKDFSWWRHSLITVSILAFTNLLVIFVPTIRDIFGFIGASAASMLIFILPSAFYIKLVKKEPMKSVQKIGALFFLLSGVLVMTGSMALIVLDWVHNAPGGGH
# UniProt Q9Y4R8, sequence (Q9Y4R8 whole entry, looked up): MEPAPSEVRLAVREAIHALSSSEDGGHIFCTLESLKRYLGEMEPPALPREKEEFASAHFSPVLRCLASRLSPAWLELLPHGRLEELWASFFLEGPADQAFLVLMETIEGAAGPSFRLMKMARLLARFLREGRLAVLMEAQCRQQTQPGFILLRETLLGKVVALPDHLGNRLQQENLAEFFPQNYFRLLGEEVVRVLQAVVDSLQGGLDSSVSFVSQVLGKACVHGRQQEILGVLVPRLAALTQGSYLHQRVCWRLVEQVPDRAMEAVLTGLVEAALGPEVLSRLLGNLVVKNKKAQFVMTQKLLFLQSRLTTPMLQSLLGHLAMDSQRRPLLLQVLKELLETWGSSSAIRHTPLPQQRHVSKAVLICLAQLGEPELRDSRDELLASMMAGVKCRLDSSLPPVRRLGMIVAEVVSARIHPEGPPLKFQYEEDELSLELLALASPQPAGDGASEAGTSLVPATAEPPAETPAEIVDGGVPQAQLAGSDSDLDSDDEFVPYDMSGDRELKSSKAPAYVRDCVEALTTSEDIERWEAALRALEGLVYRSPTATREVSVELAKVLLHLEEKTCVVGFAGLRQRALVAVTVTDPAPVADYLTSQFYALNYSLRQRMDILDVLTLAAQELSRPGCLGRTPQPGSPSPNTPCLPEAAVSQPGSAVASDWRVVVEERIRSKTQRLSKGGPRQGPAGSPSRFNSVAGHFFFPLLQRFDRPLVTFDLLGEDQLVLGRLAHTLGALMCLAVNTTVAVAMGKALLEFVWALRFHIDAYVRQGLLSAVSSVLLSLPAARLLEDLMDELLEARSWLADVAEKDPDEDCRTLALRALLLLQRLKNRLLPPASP
# UniProt P55061, sequence (P55061 whole entry, looked up): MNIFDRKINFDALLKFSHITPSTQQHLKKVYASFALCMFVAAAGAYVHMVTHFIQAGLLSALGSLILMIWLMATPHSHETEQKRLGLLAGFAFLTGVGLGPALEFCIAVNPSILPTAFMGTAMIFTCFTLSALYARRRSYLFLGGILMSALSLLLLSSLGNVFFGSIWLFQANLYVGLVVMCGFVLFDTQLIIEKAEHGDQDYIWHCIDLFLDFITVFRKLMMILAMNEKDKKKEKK
Target,log2 fold change [1],log2 fold change [2],log2 fold change [3],log2 fold change [4],log2 fold change [5],log2 fold change [6],log2 fold change [7],log2 fold change [8],log2 fold change [9],log2 fold change [10],log2 fold change [11],log2 fold change [12],log2 fold change [13],log2 fold change [14],log2 fold change [15],log2 fold change [16],log2 fold change [17],log2 fold change [18],log2 fold change [19],log2 fold change [20]
TMBIM6 isoform 2 (UniProt P55061),-0.019,0.029,0.051,-0.062,0.067,0.076,0.019,-0.07,0.026,-0.01,0.023,0.001,0.004,-0.208,-0.437 (active),-0.521 (active),0.135,0.017,0.003,-0.075
TELO2 (UniProt Q9Y4R8),0.043,0.102,-0.185,-0.031,-0.039,0.019,-0.037,0.053,0.046,-0.076,-0.126,-0.044,0.008,0.103,0,-0.375,0.049,0.204,-0.015,0.125
STIM1 (UniProt Q13586),-0.015,0.01,0.043,0.014,0.039,-0.007,-0.025,-0.067,-0.003,0.016,0.006,0.007,-0.06,-0.036,-0.067,-0.33 (active),0.034,-0.011,0.006,0.067
TAOK3 (UniProt Q9H2K8),-0.017,0.08,0.009,0.037,0.02,0.018,0.018,-0.007,-0.044,0.007,0.007,0.002,-0.48 (active),0.009,-0.011,0.007,0.033,0.012,0.003,0.035
TBRG4 (UniProt Q969Z0),0.072,0.18,0.046,-0.154,0.063,-0.056,0.056,-0.201,-0.07,-0.036,-0.031,0,-0.188,-0.134,-0.578 (active),-0.624,-0.038,-0.014,0.029,-0.171
SUCLA2 (UniProt Q9P2R7),0.024,0.016,0.072,-0.031,0.049,-0.018,0.037,-0.019,0.004,-0.01,0.02,-0.045,0.014,-0.021,-0.151,-0.107,-0.033,-0.034,-0.021,0.022
SYF2 (UniProt O95926),-0.042,-0.054,-0.052,0.05,-0.054,0.069,0.023,-0.097,-0.024,0.122,-0.063,0.056,0.411 (active),-0.019,0.049,0.327,0.199,0.072,0.023,0.382 (active)
TEX30 (UniProt Q5JUR7),0.183,0.165,-0.011,-0.013,0.188,0.025,-0.01,0.046,-0.147,-0.029,-0.013,0.08,-0.048,0.053,-0.251,-0.075,0.03,0.105,0.061,0.028
TK1 (UniProt P04183),-0.029,0.004,0.044,0.017,-0.02,-0.012,-0.03,-0.011,-0.028,0.046,0.037,0.025,0.003,-0.048,-0.016,0.059,-0.001,-0.013,0.06,-0.01
SORT1 (UniProt Q99523),0.005,-0.024,0.03,-0.012,0.014,0.034,0.022,-0.018,-0.012,0.06,0.044,0.044,0.031,-0.005,-0.027,-0.202,-0.028,-0.03,-0.002,-0.019
STK38L (UniProt Q9Y2H1),-0.005,0.018,0.05,0.031,-0.015,0.046,-0.368,0.102,0.008,-0.041,-0.084,-0.048,-0.181,-0.577,-0.035,-0.148,0.385,0.051,0.013,-0.023
TIMM13 (UniProt Q9Y5L4),0.018,0,0.315,0,0.003,0.111,0.063,-0.005,-0.025,-0.006,-0.031,0.012,0.01,-0.008,-0.145,0.048,-0.085,-0.092,0.018,0.092
SP3 (UniProt Q02447),0.034,-0.028,0,0.059,0.003,-0.051,-0.053,-0.066,-0.065,-0.1,-0.129,0.003,-0.007,0,0.022,-0.006,0.054,0.026,0.114,0.607 (active)
SNX6 (UniProt Q9UNH7),0.093,0.056,0.035,0.017,0.042,-0.057,-0.053,-0.159,0.053,-0.018,0.012,0.035,-0.233,-0.035,-0.249,-0.234,0.013,0.048,0.026,-0.013
TATDN2 (UniProt Q93075),0.071,-0.062,-0.016,-0.013,0.043,-0.052,,0.003,-0.121,0.06,-0.006,0.072,-0.402 (active),,0.102,0.058,,0.047,-0.023,-0.218
SLC38A2 (UniProt Q96QD8),-0.093,0.075,0.01,0.003,-0.039,0.093,0.055,0,-0.009,0.048,0.018,0.022,-0.057,-0.097,-0.12,-0.28 (active),0.102,-0.053,0.019,0.01

# From the supplement of paper PMC10849652
